Records with an inconclusive call do not appear. Values without a mark were called inactive. Calls of active or inactive are those of the source. Calls come from the whole dose curve; as a rule, active = well fitted inhibition curve with a large enough effect; inconclusive = small, poorly fitted or top-dose-only effect; inactive = no such curve, though single readings can be large or run the other way.
Molecular target: Cruzipain (Trypanosoma cruzi) (UniProt P25779)
Experiment: Confirmation qHTS Assay for Inhibitors of Cruzain; note: nearly all actives have a fitted effect of over 40% in size;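 for activity change, negative = inhibition: plate controls were uninhibited enzyme control for no effect and buffer wells lacking enzyme for full effect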
Conditions: purified cruzain, Z-FR-AMC fluorescence, 0.01% Triton
Protocol: Cruzain is a cysteine protease from the tropical parasite Trypanosoma cruzi. This assay protocol is a follow-up and confirmation of related AID 1478 (qHTS Assay for Promiscuous and Specific Inhibitors of Cruzain -- with detergent). Cruzain was assayed by the use of fluorogenic coumarin-based substrate Z-FR-AMC: proteolytic cleavage releases AMC, whose fluorescence is measured at 360 nm excitation and 450 nm emission. Purified cruzain was supplied by the labs of Prof. James McKerrow and Brian Shoichet, UC San Francisco. This assay had 0.01% Triton X-100 concentration. See following references for additional details: Jadhav A, et al. J Med Chem. 2010 Jan 14;53(1):37-51. Mott BT, et al. J Med Chem. 2010 Jan 14;53(1):52-60. Assay Provider: Shoichet, Brian; University of California, San Fancisco Screening Center PI: Austin, C.P. Screening Center: NIH Chemical Genomics Center [NCGC]
Buffer: 100 mM Sodium Acetate, pH 5.5, 5 mM DTT, Triton X-100 concentration: 0.01%. Reagents/Controls: Buffer in columns 3 and 4 as negative control (no enzyme). Substrate solution: 2 uM final concentration of Z-FR-AMC (catalog number I-1160, Bachem) dispensed throughout the plate. Enzyme: 1.5 nM Cruzain final concentration in columns 1, 2, 5-48. Column 1 is neutral (100% activity). Column 2 contained titration of covalent inhibitor K11777, starting concentration 1 mM, then 1:2 dilution in duplicate). Assay Steps: Three uL of enzyme or buffer were dispensed to 1536-well Greiner black solid bottom plates. Compounds and controls (23 nL) were transferred via Kalypsys PinTool. The plates were incubated for 15 min at room temperature, and then 1 uL of substrate solution was added to start the reaction. The plates were immediately transferred to and read 4 times every 30 seconds for 2 min on ViewLux High-throughput CCD imager (Perkin-Elmer) using 360 nm excitation and 450 nm emission fluorescence protocol. The fluorescence intensity difference between the third and the first time points (time lapse of 60 seconds) was used to compute reaction progress.
Potency is the fitted concentration of half-maximal effect.

Chain of Cruzipain (Trypanosoma cruzi) (P25779 123-467 limits assumed): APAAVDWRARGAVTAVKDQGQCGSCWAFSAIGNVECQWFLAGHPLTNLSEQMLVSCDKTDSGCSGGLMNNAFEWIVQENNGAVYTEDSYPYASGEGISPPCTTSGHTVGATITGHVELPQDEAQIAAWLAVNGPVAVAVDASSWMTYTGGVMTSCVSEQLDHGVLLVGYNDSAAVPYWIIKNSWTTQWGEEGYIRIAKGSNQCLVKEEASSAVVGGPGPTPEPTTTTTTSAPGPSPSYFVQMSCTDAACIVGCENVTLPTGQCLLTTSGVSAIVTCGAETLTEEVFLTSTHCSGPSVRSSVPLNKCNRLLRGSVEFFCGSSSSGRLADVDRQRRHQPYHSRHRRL

Row | Compound | Potency | activity change, negative = inhibition [%]
1 | Cc1nc2c(=O)n(C)c(=O)nc-2n(C)n1 | 2000 nM (active) | 
2 | Cc1ccc(S(=O)(=O)N[C@@H](CCCCN)C(=O)CCl)cc1 | 282 nM (active) | 
3 | Cc1ccc(-c2nc3c(=O)n(C)c(=O)nc-3n(C)n2)cc1 | 1410 nM (active) | 
4 | CCc1ccccc1NC(=O)CSc1nnc([C@@H](N)Cc2c[nH]c3ccccc23)o1 |  | -73.4
5 | Cn1ncnc2c(=O)n(C)c(=O)nc1-2 | 2240 nM (active) | 
6 | O=C(Nc1nc(-c2ccccc2)c(-c2ccccc2)s1)c1ccc(S(=O)(=O)N(CCCl)CCCl)cc1 |  | -8.01
7 | CC(C)OC(=O)c1c(N)n(Cc2ccco2)c2nc3ccccc3nc12 |  | -8.08
8 | NC(=O)CSc1nnc([C@@H](N)Cc2c[nH]c3ccccc23)o1 | 15800 nM (active) | 
9 | CCn1nc(-c2ccccc2)nc2c(=O)n(C)c(=O)nc1-2 | 3980 nM (active) | 
10 | Cn1nc(-c2ccccc2)nc2c(=O)n(C)c(=O)nc1-2 | 1410 nM (active) | 
11 | N#CC(C#N)=NNc1cccc(Cl)c1 | 15800 nM (active) | 

From PubChem BioAssay AID2158 (National Center for Advancing Translational Sciences (NCATS), 2009)
